# According to PubChem BioAssay (EPA / NIEHS):
# The source holds several records for some structures; these can differ, active in one and inactive in another. Calls of active or inactive are those of the source. How the source made its calls: active means hit-call score of the fitted dose curve at least 0.9, where 1 is the maximum; inactive means score below 0.9.
# Experiment: ATG_M_61_CIS: Attagene CIS-FACTORIAL HepG2 Assay for M61 Transcription Factor (Internal Marker) (AID 2282937)
# Conditions: HepG2 Attagene CIS-FACTORIAL M61 internal marker reporter; actives raise or lower the signal
# Method: ATG_CIS is a cell-based, multiplexed-readout assay that uses HepG2, a human liver cell line, with measurements taken at 24 hours after chemical dosing in a 24-well plate.ATG_M_61_CIS is one of 52 assay component(s) measured or calculated from the ATG_CIS assay. It is designed to make measurements of mRNA induction, a form of inducible reporter, as detected with fluorescence intensity signals by Reverse transcription polymerase chain reaction (RT-PCR) and Capillary electrophoresis technology.Data from the assay component ATG_M_61_CIS was analyzed into 1 assay endpoint. This assay endpoint, ATG_M_61_CIS, was analyzed with bidirectional fitting relative to DMSO as the negative control and baseline of activity. Using a type of inducible reporter, measures of mRNA for gain or loss-of-signal activity can be used to understand the background control at the transcription factor-level as they relate to the gene . Furthermore, this assay endpoint can be referred to as a secondary readout, because this assay has produced multiple assay endpoints where this one serves a background control function. To generalize the intended target to other relatable targets, this assay endpoint is annotated to the background measurement intended target family, where the subfamily is internal marker.
# Human liver HepG2 cells are transiently transfected with multiple reporter transcription units (MRTUs) in 6-well plates using FuGene 6 reagent (Roche; 3 ml FuGene/1 mg DNA). The MRTU constructs are regulated by a cis-regulating element (promoter). […] A major difference between the CIS and TRANS system is that in CIS activities of endogenous TFs are measured, whereas the TRANS assay evaluates changes in activities of exogenous, chimeric NR-Gal4 proteins. […] At the end of 24 hour incubation, total RNA was isolated using TriZol reagent (Invitrogen). The isolated RNA is then reverse-transcribed using oligo(dT) primer and Mo-MLV reverse transcriptase (Invitrogen) with DNAse I (Ambion) treatment for 30 min. The one-tenth of the produced cDNA was amplified by PCR using Taq DNA polymerase (Invitrogen) and two reporter sequence-specific primers. The PCR products were fluorescently labeled by primer extension with 6-arboxyfluorescein (6-FAM) 5'-labeled reporter sequence-specific primer (2 min at 95 C, 20 s at 68 C and 10 min at 72 C) and these products were digested with 5U of HpaI (New England Biolabs) for 2h at 37 C. The fragments were purified using Qiaquick PCR columns (Qiagen), analyzed on an ABI 3130xL genetic analyzer (Applied Biosystems) with peak positions identified by using a set of X-rhodamine (ROX)-labeled MapMarker1000 molecular weight standards (BioVentures). The raw capillary electrophoresis data was processed using Attagraph software (Attagene).
Compound,outcome,AC50
CC(C)CCCCCCOC(=O)CCCCC(=O)OCCCCCCC(C)C,inactive,–
O=C(OCCOCCOC(=O)c1ccccc1)c1ccccc1,inactive,–
COCC(C)O (stereo not given),inactive,–
CN(C)C=O,inactive,–
CCN(CC)CCNc1ccc(CNC=O)c2sc3ccc(OC)cc3c(=O)c12,inactive,–
O=C(O)Cc1cc(I)c(Oc2cc(I)c(O)c(I)c2)c(I)c1,inactive,–
N#C[C@@H]1CC(F)(F)CN1C(=O)CNC1CC2CCC(C1)N2c1ncccn1 (stereo not given in full),inactive,–
CC(C)(C)c1cc(C(C)(C)C)c(O)c(C(C)(C)C)c1,inactive,–
CC[C@H](C)[C@@H](C(=O)O)n1sc2ccccc2c1=O,inactive,–
Cc1cc(CCN2CCN(c3nsc4ccccc34)CC2)cc2c1NC(=O)CC2(C)C,inactive,–
Oc1cccc(O)c1,inactive,–
COc1cc(CCC(=O)CC(=O)CCc2ccc(O)c(OC)c2)ccc1O,inactive,–
O=C(/C=C/c1ccc(O)cc1)CC(=O)/C=C/c1ccc(O)cc1,inactive,–
CC(O)CO (stereo not given),inactive,–
CC[C@H](c1ccc(O)cc1)[C@@H](CC)c1ccc(O)cc1,inactive,–
CN1CCC[C@H]1c1cccnc1,inactive,–
O=C1OC2(c3ccccc31)c1cc(Br)c(O)c(Br)c1Oc1c2cc(Br)c(O)c1Br,inactive,–
O=C(O)c1ccccc1C(c1ccc(O)cc1)c1ccc(O)cc1,inactive,–
CCCCCCCCCCCCN1CCCC1=O,inactive,–
CCc1ccc(CCOc2ccc(CC3SC(=O)NC3=O)cc2)nc1 (stereo not given),inactive,–

Compound,outcome,AC50
CCCCCCCCCCCCCCCS(=O)(=O)Oc1ccccc1,inactive,–
O=c1c(-c2ccc(O)cc2)coc2cc(O)ccc12,inactive,–
FC(F)(I)C(F)(F)C(F)(F)C(F)(F)C(F)(F)C(F)(F)I,inactive,–
CN1CCN(c2ccccc2/C=C2\SCCN(c3ccc(Cl)c(Cl)c3)C2=O)CC1,inactive,–
CCC(=C(c1ccc(O)cc1)c1ccc(OCCN(C)C)cc1)c1ccccc1,inactive,11.7 µM (active)
c1ccc2c(c1)Cc1ccccc1-2,inactive,–
CCCCCCCCOC(=O)CCCCCCCCC(=O)OCCCCCCCC,inactive,–
Cc1ccc(S(=O)(=O)O)c(C)c1,inactive,–
CC1=C(/C=C/C(C)=C/C=C/C(C)=C/C(=O)O)C(C)(C)CCC1,inactive,–
CC(=O)NC1(c2cccc(F)c2)CCN(CC[C@@]2(c3ccc(Cl)c(Cl)c3)CN(c3ccccc3)C(=O)CO2)CC1,inactive,–
NCC(F)(F)C(F)(F)C(F)(F)C(F)(F)C(F)(F)C(F)(F)C(F)(F)F,inactive,–
CCCOc1sc(C(=O)N2CCC(c3cc(CN)ccc3F)CC2)c(C)c1Br,inactive,–
CCOC(=O)CC(O)(CC(=O)OCC)C(=O)OCC,inactive,–
CC(O)C(=O)O (stereo not given),inactive,–
NC(=O)N1C(=O)C(C(=O)c2cc(Cl)cs2)c2cc(F)c(Cl)cc21 (stereo not given),inactive,–
C[C@@H]1C[C@H]2[C@@H]3CCC4=CC(=O)C=C[C@]4(C)[C@@]3(F)[C@@H](O)C[C@]2(C)[C@@]1(O)C(=O)COP(=O)(O)O,inactive,–
COCC(C)OCC(C)O (stereo not given),inactive,–
CC(C)(C)CC(C)(C)c1ccc(O)c(-n2nc3ccccc3n2)c1,inactive,–
OCCC(F)(F)C(F)(F)C(F)(F)C(F)(F)C(F)(F)C(F)(F)F,inactive,–
